Results from PubChem BioAssay (NCATS).
Records with an inconclusive call do not appear. The source made the active and inactive calls. Calls come from the whole dose curve; as a rule, active = well fitted curve in the direction sought with a large enough effect; inconclusive = small, poorly fitted or top-dose-only effect, or another doubt; inactive = no such curve, though single readings can be large; an effect the other way counts as inactive or inconclusive.

Experiments:
[1] = Quantitative High-Throughput drug screen in 47 multiple myeloma cell lines against the NCATS MIPE library collection: JIM3_ECACC cell viability assay (AID 1918963; note: nearly all actives have a fitted effect of over 35% in size; note: potency is the fitted concentration of half-maximal effect)
Procedure, shortened: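 We plated 500 myeloma cells per well, pinned in MIPE 4.0 compounds, and incubated for 48 hours at 37C. ATP was then quantified with CellTiter-Glo, with DMSO and media-only wells defining 100% and 0%.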

[2] = Quantitative High-Throughput drug screen in 47 multiple myeloma cell lines against the NCATS MIPE library collection: INA6_PLB cell viability assay (AID 1918965; note: nearly all actives have a fitted effect of over 55% in size; note: potency is the fitted concentration of half-maximal effect)
Procedure, shortened: (§1)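 Viability readout: CellTiter-Glo luminescence following 5 min room-temperature incubation with reagent. Prior exposure: 48 h, 37C, humidified 5% CO2, 500 cells per well.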

[3] = Quantitative High-Throughput drug screen in 47 multiple myeloma cell lines against the NCATS MIPE library collection: JJN3_DSMZ cell viability assay (AID 1918966; note: nearly all actives have a fitted effect of over 50% in size; note: potency is the fitted concentration of half-maximal effect)
Procedure, shortened: (§2)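 qHTS of the MIPE 4.0 collection: 500 myeloma cells/well, 48 h drug exposure at 37C in 5% CO2, then CellTiter-Glo for 5 min at room temperature before luminescence reading.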

[4] = Quantitative High-Throughput drug screen in 47 multiple myeloma cell lines against the NCATS MIPE library collection: H1112_PLB cell viability assay (AID 1918967; note: nearly all actives have a fitted effect of over 30% in size; note: potency is the fitted concentration of half-maximal effect)
Procedure, shortened: as §2

[5] = Quantitative High-Throughput drug screen in 47 multiple myeloma cell lines against the NCATS MIPE library collection: Karpas25_ECACC cell viability assay (AID 1918968; note: nearly all actives have a fitted effect of over 35% in size; note: potency is the fitted concentration of half-maximal effect)
Procedure, shortened: as §2

[6] = Quantitative High-Throughput drug screen in 47 multiple myeloma cell lines against the NCATS MIPE library collection: KMS27_JCRB cell viability assay (AID 1918970); conditions: KMS27 myeloma cells, CellTiter-Glo ATP viability, 48 h; viability (% of DMSO): at 45.8 µM (top of the series); note: nearly all actives have a fitted effect of over 30% in size; note: potency is the fitted concentration of half-maximal effect
Procedure, shortened: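 Myeloma cells (500 per well) were exposed to MIPE 4.0 compounds for 48 h at 37 °C, 5% CO2; viability was read as ATP luminescence with CellTiter-Glo, normalized to DMSO-only (100%) and media-only (0%) wells.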

[7] = Quantitative High-Throughput drug screen in 47 multiple myeloma cell lines against the NCATS MIPE library collection: KMS12PE_JCRB cell viability assay (AID 1918972); note: nearly all actives have a fitted effect of over 30% in size; note: potency is the fitted concentration of half-maximal effect
Procedure, shortened: as §1

[8] = Quantitative High-Throughput drug screen in 47 multiple myeloma cell lines against the NCATS MIPE library collection: KMS20_JCRB cell viability assay (AID 1918973); note: nearly all actives have a fitted effect of over 45% in size
Procedure, shortened: as §2

[9] = Quantitative High-Throughput drug screen in 47 multiple myeloma cell lines against the NCATS MIPE library collection: MOLP8_DSMZ cell viability assay (AID 1918977); note: nearly all actives have a fitted effect of over 45% in size; note: potency is the fitted concentration of half-maximal effect
Procedure, shortened: (§3)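 Cells were exposed to library compounds for 48 hours, after which ATP was measured by CellTiter-Glo. Signal was taken as median relative luminescence units.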

[10] = Quantitative High-Throughput drug screen in 47 multiple myeloma cell lines against the NCATS MIPE library collection: LP1_DSMZ cell viability assay (AID 1918982); note: nearly all actives have a fitted effect of over 35% in size; note: potency is the fitted concentration of half-maximal effect
Procedure, shortened: as §3

[11] = Quantitative High-Throughput drug screen in 47 multiple myeloma cell lines against the NCATS MIPE library collection: NCIH929_DSMZ cell viability assay (AID 1918978); note: nearly all actives have a fitted effect of over 35% in size; note: potency is the fitted concentration of half-maximal effect
Procedure, shortened: as §3

[12] = Quantitative High-Throughput drug screen in 47 multiple myeloma cell lines against the NCATS MIPE library collection: OCIMY1_PLB cell viability assay (AID 1918979); note: nearly all actives have a fitted effect of over 35% in size; note: potency is the fitted concentration of half-maximal effect
Procedure, shortened: as §3

[13] = Quantitative High-Throughput drug screen in 47 multiple myeloma cell lines against the NCATS MIPE library collection: MM1R_ATCC cell viability assay (AID 1918981); note: nearly all actives have a fitted effect of over 35% in size; note: potency is the fitted concentration of half-maximal effect
Procedure, shortened: as §3

[14] = Quantitative High-Throughput drug screen in 47 multiple myeloma cell lines against the NCATS MIPE library collection: KMS12BM_JCRB cell viability assay (AID 1918971); note: nearly all actives have a fitted effect of over 35% in size; note: potency is the fitted concentration of half-maximal effect
Procedure, shortened: (§4)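 CellTiter-Glo luminescence (ATP) after 48 h compound exposure, 37C/5% CO2; 500 cells/well; MIPE 4.0 approved/investigational drugs pinned in; DMSO = 100%, media only = 0% viability.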

[15] = Quantitative High-Throughput drug screen in 47 multiple myeloma cell lines against the NCATS MIPE library collection: KMS26_JCRB cell viability assay (AID 1918975); note: nearly all actives have a fitted effect of over 45% in size; note: potency is the fitted concentration of half-maximal effect
Procedure, shortened: as §4

[16] = Quantitative High-Throughput drug screen in 47 multiple myeloma cell lines against the NCATS MIPE library collection: MM1S_ATCC cell viability assay (AID 1918980); note: nearly all actives have a fitted effect of over 45% in size; note: potency is the fitted concentration of half-maximal effect
Procedure, shortened: as §3

[17] = Quantitative High-Throughput drug screen in 47 multiple myeloma cell lines against the NCATS MIPE library collection: MMM1_PLB cell viability assay (AID 1918976)
Procedure, shortened: as §3

[18] = Quantitative High-Throughput drug screen in 47 multiple myeloma cell lines against the NCATS MIPE library collection: JIM1_ECACC cell viability assay (AID 1918964)
Procedure, shortened: as §2

[19] = Quantitative High-Throughput drug screen in 47 multiple myeloma cell lines against the NCATS MIPE library collection: KMS21BM_JCRB cell viability assay (AID 1918974); conditions: ATP luminescence, 48 h; viability: at 45.8 µM (top of the series); note: potency is the fitted concentration of half-maximal effect
Procedure, shortened: as §2

O=c1[nH]c(=O)n([C@H]2C[C@@H](O)[C@@H](CO)O2)cc1C=CBr
Potency [1]: inactive | Potency [2]: inactive | Potency [3]: inactive | Potency [4]: inactive | Potency [5]: inactive | Potency [6]: inactive | Potency [7]: inactive | Potency [8]: inactive | Potency [9]: inactive | Potency [10]: inactive

C[N+]1(C)[C@@H]2C[C@@H](OC(=O)C(O)(c3cccs3)c3cccs3)C[C@H]1[C@@H]1O[C@@H]12
Potency [1]: inactive | Potency [2]: inactive | Potency [3]: inactive | Potency [4]: inactive | Potency [5]: inactive | Potency [6]: inactive | Potency [7]: inactive | Potency [8]: inactive | Potency [11]: inactive | Potency [12]: inactive | Potency [13]: inactive | Potency [10]: inactive

N=c1ccn2c(n1)O[C@H]1[C@@H](O)[C@@H](CO)O[C@H]12
Potency [1]: inactive | Potency [2]: 4180 nM (active) | Potency [3]: inactive | Potency [6]: 5900 nM (active) | Potency [14]: 59 nM (active) | Potency [7]: 11800 nM (active) | Potency [15]: inactive | Potency [11]: 16600 nM (active) | Potency [12]: inactive | Potency [16]: 2640 nM (active) | Potency [10]: inactive

CN1CCc2c(c3ccccc3n2Cc2ccc(C(=O)NO)cc2)C1
Potency [1]: 23500 nM (active) | Potency [2]: 4690 nM (active) | Potency [3]: 18700 nM (active) | Potency [4]: 16600 nM (active) | Potency [5]: 10500 nM (active) | Potency [14]: 16600 nM (active) | Potency [15]: 20900 nM (active) | Potency [11]: 10500 nM (active) | Potency [16]: 16600 nM (active) | Potency [13]: 16600 nM (active)

C[C@]12CCC(=O)C=C1[C@@H]1CC1[C@H]1[C@H]3[C@@H]4C[C@H]4[C@@]4(CCC(=O)O4)[C@@]3(C)CC[C@H]12 (some centres not stated)
Potency [1]: inactive | Potency [2]: 20900 nM (active) | Potency [3]: inactive | Potency [4]: inactive | Potency [7]: 20900 nM (active) | Potency [8]: inactive | Potency [9]: inactive | Potency [11]: inactive | Potency [12]: inactive | Potency [16]: inactive

CC(C)c1cnn2c(NCc3ccccc3)cc(NCCCCCCN)nc12
Potency [1]: 20900 nM (active) | Potency [2]: 26400 nM (active) | Potency [3]: 23500 nM (active) | Potency [6]: 18700 nM (active) | Potency [14]: 26400 nM (active) | Potency [7]: 18700 nM (active) | Potency [15]: 14800 nM (active) | Potency [17]: 18700 nM (active) | Potency [16]: 3320 nM (active) | Potency [13]: 20900 nM (active) | Potency [10]: 18700 nM (active)

CCOC(=O)N1CCN([N+]([O-])=NOc2ccc([N+](=O)[O-])cc2C#N)CC1
Potency [1]: 1050 nM (active) | Potency [2]: 1180 nM (active) | Potency [3]: 418 nM (active) | Potency [4]: 526 nM (active) | Potency [5]: 743 nM (active) | Potency [6]: 372 nM (active) | Potency [14]: 1480 nM (active) | Potency [7]: 833 nM (active) | Potency [15]: 935 nM (active) | Potency [17]: 526 nM (active) | Potency [11]: 2960 nM (active) | Potency [16]: 1320 nM (active) | Potency [10]: 2640 nM (active)

COc1cc2c(cc1O)CCC1C2CC[C@@]2(C)C1CC[C@@H]2O (some centres not stated)
Potency [1]: 1320 nM (active) | Potency [2]: 1660 nM (active) | Potency [3]: 8330 nM (active) | Potency [5]: 2960 nM (active) | Potency [14]: 1180 nM (active) | Potency [15]: 3720 nM (active) | Potency [17]: 6620 nM (active) | Potency [12]: 3320 nM (active) | Potency [16]: 4690 nM (active)

CCCCCCCCCCCCCCCC(=O)OC[C@@H](NC(=O)C(Cl)Cl)[C@H](O)c1ccc([N+](=O)[O-])cc1
Potency [1]: inactive | Potency [18]: inactive | Potency [4]: inactive | Potency [6]: inactive | Potency [14]: inactive | Potency [7]: inactive | Potency [8]: inactive | Potency [15]: inactive | Potency [10]: inactive

COc1ccc(S(=O)(=O)Nc2cccnc2Nc2ccc(O)cc2)cc1
Potency [1]: 52.6 nM (active) | Potency [2]: 83.3 nM (active) | Potency [3]: 1320 nM (active) | Potency [4]: 105 nM (active) | Potency [5]: 235 nM (active) | Potency [14]: 74.3 nM (active) | Potency [15]: 2640 nM (active) | Potency [17]: 1480 nM (active) | Potency [9]: 1180 nM (active) | Potency [11]: 1180 nM (active) | Potency [16]: 209 nM (active) | Potency [13]: 105 nM (active) | Potency [10]: 148 nM (active)

N#Cc1ccc(COC[C@H]2O[C@@H](n3c(NCc4ccc(Cl)c(Cl)c4)nc4c(N)ncnc43)[C@@H](O)[C@@H]2O)cc1
Potency [1]: 14800 nM (active) | Potency [2]: 7430 nM (active) | Potency [3]: 469 nM (active) | Potency [4]: 7430 nM (active) | Potency [5]: 23500 nM (active) | Potency [14]: 5900 nM (active) | Potency [7]: 3720 nM (active) | Potency [15]: 2350 nM (active) | Potency [17]: 4690 nM (active) | Potency [9]: 16600 nM (active) | Potency [11]: 20900 nM (active) | Potency [16]: 18700 nM (active) | Potency [13]: 3720 nM (active)

C[C@@H](NCc1cc2ccccc2[nH]1)c1cccc2ccccc12
Potency [1]: inactive | Potency [2]: 4690 nM (active) | Potency [3]: inactive | Potency [14]: inactive | Potency [8]: inactive | Potency [9]: inactive | Potency [11]: inactive | Potency [10]: inactive

CNC(=O)Nc1ccc(-c2nc(N3CC4CCC(C3)O4)c3cnn(C4CCC5(CC4)OCCO5)c3n2)cc1
Potency [1]: 418 nM (active) | Potency [2]: 41.8 nM (active) | Potency [3]: 11.8 nM (active) | Potency [5]: 10.5 nM (active) | Potency [14]: 6.6 nM (active) | Potency [7]: 74.3 nM (active) | Potency [19]: 41.8 nM (active) | Potency [15]: 1180 nM (active) | Potency [17]: 9.3 nM (active) | Potency [9]: 9.3 nM (active) | Potency [12]: 935 nM (active) | Potency [16]: 14.8 nM (active) | Potency [13]: 41.8 nM (active)
